± gives the standard deviation.
Legend:
[1] = test system: Streptococcus suis HE06; assay: percent growth relative to DMSO control; higher = less growth inhibition; details: 10 µM; incubation time 18 h
Protocol: (§1)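 CLSI broth microdilution: 5x10^4 CFU of Streptococcus suis (strain P1/7 or HE06) incubated with 10 µM Pathogen Box compound in cation-adjusted Mueller Hinton broth, 37 °C, 5% CO2, 18 h. Growth read as OD600 and expressed as percent of the DMSO-treated control (100%); mean ± SD of three independent experiments.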

[2] = test system: Streptococcus suis P1/7; assay: as above; details: 10 µM; incubation time 18 h
Protocol: as §1

Row | Structure (SMILES) | percent growth [1] [%] | percent growth [2] [%]
1 | CC(=O)NC[C@@H]1CN(c2ccc(N3CCOCC3)c(F)c2)C(=O)O1 | 3.9 ± 5.2 | 3.05 ± 1.6
2 | c1ccc(Oc2ccc(-c3cncc(-c4ccc5[nH]ccc5c4)n3)cc2)cc1 | 109 ± 24 | 83.7 ± 20
3 | COc1ccc2nc(C)cc(OCC(=O)NCc3ccccc3)c2c1 | 91.7 ± 11 | 75.5 ± 9.7
4 | Clc1ccc(CN2CCN(C3=NCCN3)CC2)cc1Cl | 89 ± 2.1 | 72.2 ± 28
5 | COc1ccc(-c2onc(C(F)(F)F)c2-c2ccc(Cl)cc2)c(O)c1 | 26.1 ± 45 | 19.4 ± 34
6 | CNc1nnc(Sc2cnn(-c3ccccc3)c(=O)c2Cl)s1 | 81.9 ± 1.8 | 110 ± 52
7 | CN1CCN(S(=O)(=O)c2ccc(-c3ccc4c(Nc5ccc6nn[nH]c6c5)ccnc4c3)cc2)CC1 | 103 ± 42 | 63 ± 23
8 | NS(=O)(=O)c1cccc(-c2ccc3ncc(N4CCOCC4)nc3c2)c1 | 99.2 ± 34 | 71.6 ± 6.4
9 | CC1CC1C(=O)NC1CCN(CC2(c3ccccc3)CCCCC2)CC1 (stereo not given) | 76.8 ± 15 | 71.1 ± 43
10 | Nc1ncnc2[nH]nc(Cc3cccc4ccccc34)c12 | 104 ± 35 | 66.1 ± 20
11 | CC(C)(C)c1cc(C(=O)N2CCN(c3nccnc3C#N)CC2)n(Cc2ccccc2)n1 | 93.1 ± 32 | 91.6 ± 34
12 | O=C(Cn1ccnc1[N+](=O)[O-])NCc1ccccc1 | 79.1 ± 10 | 114 ± 48
13 | Clc1ccc(-n2cc(COc3ccnc4ccccc34)nn2)cc1 | 84.2 ± 6 | 77.9 ± 13
14 | COc1cccc(CC(=O)N2CCC(n3c(C)nc4ccc(F)cc43)CC2)c1 | 104 ± 52 | 65.2 ± 15
15 | Brc1c(-c2ccc3c(c2)OCO3)nc2ncccn12 | 95.7 ± 6.9 | 85.8 ± 20
16 | CN(C)CCNC(=O)N1CCCN(c2ncnc3cc(-c4ccccc4)sc23)CC1 | 92.9 ± 31 | 72.1 ± 3.5
17 | CS(=O)(=O)N1CCC(Cn2nc(Cc3cccc4ccccc34)c3c(N)ncnc32)CC1 | 91.3 ± 29 | 65.7 ± 20
18 | CC(C(=O)Nc1ccc2oc(-c3ccncc3)nc2c1)c1ccccc1 (stereo not given) | 81.1 ± 11 | 95.8 ± 45
19 | Cc1cnc(CCNC(=O)c2cc(-c3ccc(Cl)cc3)cs2)[nH]1 | 80.7 ± 6.9 | 77.5 ± 18
20 | O=C(NCCc1ccccc1)c1cc(-c2cccnc2)cnc1NCC1CC1 | 88.2 ± 20 | 59.7 ± 23

— the supplement of paper PMC7866885, “A novel bicyclic 2,4-diaminopyrimidine inhibitor of Streptococcus suis dihydrofolate reductase” (PeerJ, 2021)
